For experiment [1], the target named is Thyrotropin-releasing hormone receptor (Homo sapiens) (UniProt P34981). Put plainly: qHTS assay to identify small molecule agonists of the thyrotropin-releasing hormone receptor (TRHR) signaling pathway (AID 1346891; calls by dose curve;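 also: HEK293 cells expressing TRHR with calcium dye readout; series mostly up to about 58 µM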). In a few lines:
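HEK293/TRHR cells, 1500 per well, 18 h 37 °C; Ca dye 2 h 37 °C; pin-tool compound addition (agonist mode); kinetic fluorescence 3 min, 1 s reads; 15 concentrations, triplicate.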

Experiment [2] in a line: Human pregnane X receptor (PXR) small molecule agonists, qHTS cell viability counter screen (AID 1346977). Also: nearly all actives have a fitted effect of over 50% in size. In a few lines:
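Fluorescence read-out (CellTiter-Fluor) of viability in PXR-Luc HepG2 cells, multiplexed with the luciferase agonist read. Compounds in DMSO added after 5hr plating; 24hr total exposure at 37C, 5% CO2.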

Experiment [3] in a line: Caspase-3/7 induction in HepG2 cells by small molecules, qHTS assay (AID 1346978). Also: nearly all actives have a fitted effect of over 15% in size. The essentials:
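Caspase-3/7 induction was measured by Caspase-Glo 3/7 luminescence (30 min, room temperature) after a 17 hr compound exposure of wild-type HepG2 cells seeded at 2,000 per well and pre-incubated 5 hr.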

Experiment [4] can be described thus: Caspase-3/7 induction in CHO-K1 cells by small molecules, qHTS cell viability counter screen (AID 1346979). Also: nearly all actives have a fitted effect of over 35% in size. The essentials:
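CHO-K1 wt, 1,500 cells/well; 5hr pre-incubation 37C/5% CO2; compound pin transfer (DMSO); 16hr exposure; CellTiter-Fluor added, 1hr, fluorescence read.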

The nature of experiment [5]: Caspase-3/7 induction in CHO-K1 cells by small molecules, qHTS assay (AID 1346980). Also: nearly all actives have a fitted effect of over 15% in size. The essentials:
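Luminescent Caspase-Glo 3/7 read (30min, room temperature) quantified apoptosis induction. Cells were wild-type CHO-K1, treated with compound for 17hr at 37 C and 5% CO2.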

Experiment [6] in a line: Caspase-3/7 induction in HepG2 cells by small molecules, qHTS cell viability counter screen (AID 1346981). Also: series mostly up to about 92 µM; nearly all actives have a fitted effect of over 30% in size. In a few lines: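 In this quantitative HTS counter screen, compounds delivered in DMSO were left on unmodified HepG2 cells for 16 hr at 37 C. Viability was then determined fluorometrically with CellTiter-Fluor, in parallel with caspase-3/7 induction in the same wells.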

Experiment [7] concerns the target Nuclear receptor subfamily 1 group I member 2 (Homo sapiens) (UniProt O75469). Put plainly: Human pregnane X receptor (PXR) small molecule agonists, qHTS assay (AID 1346982). Also: nearly all actives have a fitted effect of over 35% in size. Also: potency is read from the fitted curve at half-maximal effect. In a few lines:
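Reporter HepG2 cells expressing PXR-Luc are cultured in charcoal-stripped FBS (5%), treated with compounds for 24 hr at 37 C, and assayed by ONE-Glo luminescence after 30 min at room temperature.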

The target of experiment [8] is Acetylcholinesterase (Homo sapiens) (UniProt P22303). The experiment in a line: Acetylcholinesterase (AChE) small molecule antagonists: colormetric cell-based qHTS assay (AID 1347395; calls by dose curve; also: nearly all actives have a fitted effect of over 30% in size). In a few lines: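 SH-SY5Y cells; cpd 30 min 37 C; + DTNB/acetylthiocholine, 90 min 37 C; colorimetric thiocholine read; qHTS.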
Chain of Acetylcholinesterase (Homo sapiens) (P22303 whole entry, looked up): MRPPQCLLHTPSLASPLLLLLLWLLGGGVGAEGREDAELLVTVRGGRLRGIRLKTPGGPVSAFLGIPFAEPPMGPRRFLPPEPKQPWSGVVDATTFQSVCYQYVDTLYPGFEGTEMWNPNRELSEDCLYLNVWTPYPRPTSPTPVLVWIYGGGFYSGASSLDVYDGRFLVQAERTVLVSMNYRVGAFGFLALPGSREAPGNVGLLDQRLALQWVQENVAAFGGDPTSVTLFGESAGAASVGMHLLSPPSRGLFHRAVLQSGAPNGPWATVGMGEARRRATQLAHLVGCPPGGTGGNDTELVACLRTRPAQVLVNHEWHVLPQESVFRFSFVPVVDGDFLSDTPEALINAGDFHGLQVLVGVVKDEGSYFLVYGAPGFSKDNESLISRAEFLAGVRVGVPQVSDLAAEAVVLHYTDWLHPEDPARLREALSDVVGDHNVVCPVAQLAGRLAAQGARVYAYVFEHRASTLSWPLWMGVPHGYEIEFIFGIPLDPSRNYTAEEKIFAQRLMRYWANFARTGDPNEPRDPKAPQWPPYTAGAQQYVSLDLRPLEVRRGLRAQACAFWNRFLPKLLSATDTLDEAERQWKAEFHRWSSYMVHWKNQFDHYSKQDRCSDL
For experiment [9] the target is unchanged. Put plainly: Acetylcholinesterase (AChE) small molecule antagonists: enzyme-based qHTS assay (AID 1347397; calls by dose curve; also: nearly all actives have a fitted effect of over 55% in size). To be noted: Potency: AChE enzyme activity inhibition; outcome: AChE enzyme activity inhibition. In a few lines:
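First, recombinant human AChE (50 mU/mL as dispensed) received test compound or DMSO. Second, plates stood 30 min at room temperature. Third, DTNB and acetylthiocholine were added, followed by 10 min at room temperature and colorimetric detection.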

Experiment [10] has the same target. Put plainly: Acetylcholinesterase (AChE) small molecule antagonists: fluorescence cell-based qHTS assay (AID 1347398; calls by dose curve; also: nearly all actives have a fitted effect of over 50% in size). The note with it: Potency: AChE activity; outcome: AChE activity. In a few lines: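 Homogeneous quantitative HTS format. SH-SY5Y cells seeded at 2,000 per well settle overnight at 37 C. Compound pretreatment runs 30 min (37 C, 5% CO2); substrate/probe mix then reacts 40 min at RT before reading 490/520 nm.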

Experiment [11] shares this target. Put plainly: Acetylcholinesterase (AChE) small molecule antagonists: enzyme-based qHTS assay with human liver microsomes (AID 1347399; calls by dose curve; also: nearly all actives have a fitted effect of over 60% in size). To be noted: Potency: qHTS inhibition; outcome: qHTS inhibition. The essentials: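 Recombinant human AChE (50 mU/mL in the enzyme mix) and human liver microsomes (0.25 mg/mL final) were preincubated with compound and NADPH (0.25 mg/mL final) for 30 min at 37 C. Acetylthiocholine/DTNB was then added; thiocholine was read colorimetrically after 10 min at room temperature.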

The target in experiment [12] is Cytochrome P450 2D6 (Homo sapiens) (UniProt P10635). The experiment in a line: Cytochrome P450 Family 2 Subfamily D Member 6 (CYP2D6) small molecule antagonists: luciferase reporter qHTS assay (AID 1671196). Also: nearly all actives have a fitted effect of over 50% in size. Also: potency is read from the fitted curve at half-maximal effect. As to activity change, negative = inhibition: series mostly up to about 120 µM. In a few lines: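 Test chemicals meet CYP2D6 plus proluciferin substrate (10 min, RT); NADPH regenerating solution then drives turnover for 1 h. Detection reagent halts the reaction; luminescence measured after 20 min.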
Chain of Cytochrome P450 2D6 (Homo sapiens) (P10635 whole entry, looked up): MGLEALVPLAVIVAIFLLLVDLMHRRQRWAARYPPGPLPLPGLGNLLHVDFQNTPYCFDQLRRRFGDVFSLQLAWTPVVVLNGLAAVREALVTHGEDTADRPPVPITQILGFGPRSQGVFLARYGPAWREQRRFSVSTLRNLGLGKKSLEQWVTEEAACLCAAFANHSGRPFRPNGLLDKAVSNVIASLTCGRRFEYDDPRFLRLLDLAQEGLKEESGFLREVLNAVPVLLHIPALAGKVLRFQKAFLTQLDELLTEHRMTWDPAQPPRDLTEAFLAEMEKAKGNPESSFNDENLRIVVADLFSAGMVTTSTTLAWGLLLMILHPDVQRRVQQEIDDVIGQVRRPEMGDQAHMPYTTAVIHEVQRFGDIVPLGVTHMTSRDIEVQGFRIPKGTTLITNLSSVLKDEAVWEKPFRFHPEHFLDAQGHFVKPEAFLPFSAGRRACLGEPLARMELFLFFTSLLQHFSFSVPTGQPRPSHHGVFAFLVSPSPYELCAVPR

Experiment [13] deals with Cytochrome P450 2C19 (Homo sapiens) (UniProt P33261). Put plainly: Cytochrome P450 Family 2 Subfamily C Member 19 (CYP2C19) small molecule antagonists: luciferase reporter qHTS assay (AID 1671197). Also: nearly all actives have a fitted effect of over 65% in size. Also: potency is read from the fitted curve at half-maximal effect. As to activity change, negative = inhibition: series mostly up to about 120 µM. In a few lines: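 Quantitative high-throughput screen of the Tox21 library using CYP2C19 with proluciferin substrate. Reaction: NADPH regeneration, 37C, 1 h, after 10 min compound preincubation at room temperature. Readout: luminescence.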
Chain of Cytochrome P450 2C19 (Homo sapiens) (P33261 whole entry, looked up): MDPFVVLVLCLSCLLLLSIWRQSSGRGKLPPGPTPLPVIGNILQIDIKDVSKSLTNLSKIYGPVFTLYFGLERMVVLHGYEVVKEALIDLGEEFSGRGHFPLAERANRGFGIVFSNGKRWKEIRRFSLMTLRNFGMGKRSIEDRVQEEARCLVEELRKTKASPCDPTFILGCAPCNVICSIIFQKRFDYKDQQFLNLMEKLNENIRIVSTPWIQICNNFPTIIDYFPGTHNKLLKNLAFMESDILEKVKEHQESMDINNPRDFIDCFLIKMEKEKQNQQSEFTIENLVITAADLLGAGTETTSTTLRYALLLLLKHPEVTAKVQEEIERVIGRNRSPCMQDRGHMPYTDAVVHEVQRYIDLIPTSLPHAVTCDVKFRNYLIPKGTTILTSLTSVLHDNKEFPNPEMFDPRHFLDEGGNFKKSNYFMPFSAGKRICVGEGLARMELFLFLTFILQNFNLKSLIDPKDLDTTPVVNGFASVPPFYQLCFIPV

In experiment [14] the target is Cytochrome P450 2C9 (Homo sapiens) (UniProt P11712). Put plainly: Cytochrome P450 Family 2 Subfamily C Member 9 (CYP2C9) small molecule antagonists: luciferase reporter qHTS assay (AID 1671198). Also: nearly all actives have a fitted effect of over 50% in size. Also: potency is read from the fitted curve at half-maximal effect. As to activity change, negative = inhibition: series mostly up to about 120 µM. In a few lines:
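Enzyme-substrate mix preincubated with compound 10 min at room temperature; reaction started with NADPH regeneration solution, 1 h 37C. Luminescent luciferin product read after 20 min detection reagent.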

For experiment [15], the target named is Voltage-gated inwardly rectifying potassium channel KCNH2 (Homo sapiens) (UniProt Q12809). The experiment in a line: Human Ether-a-go-go-Related Gene (hERG) channel small molecule antagonists: fluorescence cell-based qHTS assay (AID 1671200). The essentials:
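Read-out: thallium influx as a surrogate for potassium, tracked as fluorescence (480 nm ex/540 nm em) every second for 2 min after Stimulus Buffer addition in dye-loaded hERG-U2OS cells.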

Experiment [16] deals with Cytochrome P450 3A4 (Homo sapiens) (UniProt P08684). Put plainly: Cytochrome P450 Family 3 Subfamily A Member 4 (CYP3A4) small molecule antagonists: luciferase reporter qHTS assay (AID 1671201). Also: nearly all actives have a fitted effect of over 50% in size. Also: potency is read from the fitted curve at half-maximal effect. As to activity change, negative = inhibition: series mostly up to about 120 µM. The essentials: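 Luminescent readout (RLU) proportional to CYP3A4 activity, from luciferin generated off a proluciferin substrate. Enzyme–substrate mix plus compound 10 min at room temp, NADPH regeneration 1 h, detection reagent 20 min.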

In experiment [17] the target is Nuclear receptor subfamily 1 group I member 2 (Rattus norvegicus) (UniProt Q9R1A7). Put plainly: Rat pregnane X receptor (rPXR) activation by small molecules, qHTS assay (AID 1346983). Also: nearly all actives have a fitted effect of over 20% in size. The note with it: rPXR luciferase reporter cells, One-Glo luminescence, 24 h; hits give high values. In a few lines:
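Luminescent readout (One-Glo luciferase, 30 min room temperature) followed 24 hr compound treatment at 37 C of rPXR cells plated 2,000 per well and preincubated 5hr; qHTS format with compounds delivered in DMSO.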

Experiment [18] addresses Cytochrome P450 1A2 (Homo sapiens) (UniProt P05177). Put plainly: Cytochrome P450 Family 1 Subfamily A Member 2 (CYP1A2) small molecule antagonists: luciferase reporter qHTS assay (AID 1671199). Also: nearly all actives have a fitted effect of over 50% in size. Also: potency is read from the fitted curve at half-maximal effect. As to activity change, negative = inhibition: series mostly up to about 120 µM. In a few lines:
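Steps: enzyme-substrate mix dispensed; test compounds and furafylline control pinned in; 10 min room temperature; NADPH regeneration solution added, 1 h; reaction stopped with luciferin detection reagent; luminescence read after 20 min.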

Experiment [19] concerns the target Nuclear receptor subfamily 1 group I member 2 (Homo sapiens) (UniProt O75469). Put plainly: Human pregnane X receptor (PXR) activation by small molecules, qHTS assay (AID 1346985). Also: nearly all actives have a fitted effect of over 40% in size. In a few lines: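 DPX-2 cells (HepG2 co-transfected with a PXR response element and a CYP3A4-promoter luciferase construct) were seeded at 2,000 per well, rested 5 hr at 37C, then exposed to DMSO-dissolved compounds for 24 hr. Activation was read as luciferase luminescence.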

Unmarked numbers belong to inactive results. Records with an inconclusive call do not appear. Active and inactive are the calls of the source. Unless noted, calls follow the shape of the dose curve; as a rule, active = well fitted curve in the direction sought with a large enough effect in the repeat runs; inconclusive = weak or mixed curves; inactive = no such curve, though single readings can be large; an effect the other way counts as inactive or inconclusive.
% is scaled to controls: 0 for no effect and ±100 for the full control effect.

Chain of Nuclear receptor subfamily 1 group I member 2 (Homo sapiens) (O75469 whole entry, looked up): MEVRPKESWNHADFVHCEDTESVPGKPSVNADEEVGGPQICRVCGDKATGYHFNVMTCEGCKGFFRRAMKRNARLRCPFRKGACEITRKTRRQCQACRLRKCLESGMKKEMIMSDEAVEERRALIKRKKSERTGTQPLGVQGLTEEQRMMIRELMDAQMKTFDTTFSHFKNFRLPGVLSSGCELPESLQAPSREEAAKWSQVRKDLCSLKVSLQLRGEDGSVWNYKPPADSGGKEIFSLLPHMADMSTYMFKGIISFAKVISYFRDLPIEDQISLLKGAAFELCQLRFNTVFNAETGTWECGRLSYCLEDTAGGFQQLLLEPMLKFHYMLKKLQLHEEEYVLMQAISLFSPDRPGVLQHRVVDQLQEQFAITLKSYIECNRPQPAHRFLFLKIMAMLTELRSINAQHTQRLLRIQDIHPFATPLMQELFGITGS
Chain of Cytochrome P450 1A2 (Homo sapiens) (P05177 whole entry, looked up): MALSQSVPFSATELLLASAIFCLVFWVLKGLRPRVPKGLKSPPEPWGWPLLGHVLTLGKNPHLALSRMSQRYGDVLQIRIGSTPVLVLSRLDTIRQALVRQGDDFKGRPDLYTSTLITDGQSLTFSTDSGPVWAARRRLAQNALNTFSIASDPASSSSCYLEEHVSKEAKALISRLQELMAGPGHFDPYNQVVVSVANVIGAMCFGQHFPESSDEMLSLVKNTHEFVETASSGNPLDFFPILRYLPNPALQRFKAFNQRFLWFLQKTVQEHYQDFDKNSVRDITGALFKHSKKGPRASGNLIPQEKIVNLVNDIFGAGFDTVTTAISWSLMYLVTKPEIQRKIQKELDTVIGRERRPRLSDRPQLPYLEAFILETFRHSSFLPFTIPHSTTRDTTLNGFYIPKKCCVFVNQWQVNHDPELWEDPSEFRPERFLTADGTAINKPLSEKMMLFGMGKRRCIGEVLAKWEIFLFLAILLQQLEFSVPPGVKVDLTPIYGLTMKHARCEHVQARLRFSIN
Chain of Nuclear receptor subfamily 1 group I member 2 (Rattus norvegicus) (Q9R1A7 whole entry, looked up): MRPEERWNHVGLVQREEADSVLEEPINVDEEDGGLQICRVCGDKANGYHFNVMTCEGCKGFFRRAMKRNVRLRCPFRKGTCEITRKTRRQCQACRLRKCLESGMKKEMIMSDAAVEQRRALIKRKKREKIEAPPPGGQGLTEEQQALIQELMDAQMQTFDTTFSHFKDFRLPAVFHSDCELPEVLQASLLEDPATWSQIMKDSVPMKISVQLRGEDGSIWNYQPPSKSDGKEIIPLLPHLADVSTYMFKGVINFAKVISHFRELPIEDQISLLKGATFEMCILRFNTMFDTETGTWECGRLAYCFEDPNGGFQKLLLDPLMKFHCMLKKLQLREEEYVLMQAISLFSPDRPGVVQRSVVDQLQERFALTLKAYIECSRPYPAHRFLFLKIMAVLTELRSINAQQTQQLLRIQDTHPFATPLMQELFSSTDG
Chain of Voltage-gated inwardly rectifying potassium channel KCNH2 (Homo sapiens) (Q12809 whole entry, looked up): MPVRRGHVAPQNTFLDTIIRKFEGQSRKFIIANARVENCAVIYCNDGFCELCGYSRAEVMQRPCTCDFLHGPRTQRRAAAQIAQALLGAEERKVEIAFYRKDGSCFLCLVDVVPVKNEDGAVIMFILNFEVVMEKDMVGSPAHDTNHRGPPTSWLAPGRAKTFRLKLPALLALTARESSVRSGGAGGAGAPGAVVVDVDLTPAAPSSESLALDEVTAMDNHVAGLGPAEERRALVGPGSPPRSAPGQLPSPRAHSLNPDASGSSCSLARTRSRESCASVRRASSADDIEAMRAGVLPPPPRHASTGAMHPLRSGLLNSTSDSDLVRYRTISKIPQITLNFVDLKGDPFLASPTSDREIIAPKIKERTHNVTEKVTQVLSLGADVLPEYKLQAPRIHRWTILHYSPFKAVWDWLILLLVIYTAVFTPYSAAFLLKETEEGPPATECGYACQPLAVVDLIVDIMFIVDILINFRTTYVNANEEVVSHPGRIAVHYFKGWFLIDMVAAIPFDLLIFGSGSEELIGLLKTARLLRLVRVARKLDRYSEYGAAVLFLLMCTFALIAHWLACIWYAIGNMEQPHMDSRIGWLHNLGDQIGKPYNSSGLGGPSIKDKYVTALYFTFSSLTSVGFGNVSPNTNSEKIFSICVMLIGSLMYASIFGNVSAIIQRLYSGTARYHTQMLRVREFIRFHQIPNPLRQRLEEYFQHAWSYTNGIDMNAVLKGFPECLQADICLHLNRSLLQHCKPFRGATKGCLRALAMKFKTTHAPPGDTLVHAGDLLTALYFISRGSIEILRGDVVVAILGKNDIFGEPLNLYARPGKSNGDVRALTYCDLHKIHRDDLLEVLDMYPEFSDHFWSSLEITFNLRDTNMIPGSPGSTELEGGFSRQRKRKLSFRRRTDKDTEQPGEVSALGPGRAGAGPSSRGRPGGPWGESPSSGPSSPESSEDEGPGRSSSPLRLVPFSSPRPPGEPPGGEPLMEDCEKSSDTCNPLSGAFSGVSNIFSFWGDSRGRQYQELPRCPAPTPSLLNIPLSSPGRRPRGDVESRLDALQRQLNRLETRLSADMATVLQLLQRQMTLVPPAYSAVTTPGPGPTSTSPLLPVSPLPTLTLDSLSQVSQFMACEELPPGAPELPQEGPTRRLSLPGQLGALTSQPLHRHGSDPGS
Chain of Cytochrome P450 2C9 (Homo sapiens) (P11712 whole entry, looked up): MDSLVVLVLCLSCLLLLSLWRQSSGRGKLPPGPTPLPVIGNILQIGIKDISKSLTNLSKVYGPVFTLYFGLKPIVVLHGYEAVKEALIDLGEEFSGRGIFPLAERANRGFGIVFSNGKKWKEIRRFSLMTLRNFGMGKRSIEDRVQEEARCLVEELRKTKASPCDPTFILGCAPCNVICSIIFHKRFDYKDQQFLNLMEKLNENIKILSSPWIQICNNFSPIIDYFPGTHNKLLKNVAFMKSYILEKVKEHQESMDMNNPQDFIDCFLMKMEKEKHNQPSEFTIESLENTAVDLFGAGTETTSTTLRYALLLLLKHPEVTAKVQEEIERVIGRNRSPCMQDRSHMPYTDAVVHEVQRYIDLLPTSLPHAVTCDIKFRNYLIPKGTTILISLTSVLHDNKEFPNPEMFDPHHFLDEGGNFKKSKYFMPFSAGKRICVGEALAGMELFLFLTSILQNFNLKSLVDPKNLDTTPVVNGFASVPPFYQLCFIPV

Turning to `Clc1cc2c(cc1Cl)Oc1cc(Cl)c(Cl)cc1O2`, the figures for the activation in experiment [1] and in experiment [7] were -0.214% [at 0.218 µM] and -4.83% [at 0.349 µM], respectively. The activity change, negative = cytotoxicity in experiment [2] is -5.16% [at 0.349 µM]; in experiment [4] it was 8.13% [at 0.349 µM]; in experiment [6] it was -3.38% [at 0.349 µM]. In addition, in experiment [3], the caspase activation is 2.22% [at 0.349 µM]. Moreover, the caspase-3/7 activation in experiment [5] was 0.0442% [at 0.349 µM]. Also, the activity, negative = inhibition in [8] was -1.29% [at 0.435 µM]. The activity change, negative = inhibition in experiment [9] was 0.681% [at 0.435 µM]; in [10], 4.87% [at 0.439 µM]; in experiment [11], -0.563% [at 0.435 µM]; in [12], -1.99% [at 0.435 µM]; in experiment [13] it was -2.53% [at 0.435 µM]; in [14], 2.52% [at 0.435 µM]. The figures for the activity change, negative = inhibition in [15] and in experiment [16] were 4.67% [at 0.29 µM] and -0.782% [at 0.435 µM], respectively.
Consider `CCC1(c2ccccc2)C(=O)N(COC)C(=O)N(COC)C1=O`, for which the result in experiment [1], in [3] and in experiment [5] was inactive. Also, the Potency result in experiment [2], in experiment [4], in [6], in [7], in experiment [8] and in experiment [10] was “inactive” in each case. For the same molecule, the Potency entry in experiment [11], in [12], in experiment [18] and in [15] was “inactive” in each case. Besides, the max activation in experiment [17] is 3%. Besides, the Potency in experiment [13] was 6.92 µM (active).
Turning to `C=CCc1cc(OC)c2c(c1)OCO2`, the molecule was called inactive in [1], in experiment [3] and in [5]. The Potency result in experiment [2], in [4], in experiment [6], in experiment [8], in [9] and in experiment [10] was “inactive” in each case. Moreover, the Potency entry in experiment [11] and in experiment [15] was “inactive” each time. Further, the Potency in [7] is 36 µM (active); in experiment [12] it was 23.5 µM (active); in experiment [13] it was 59 µM (active); in [14], 37.2 µM (active); in [18], 1.87 µM (active); in experiment [16], 4.69 µM (active).
On to `NC(=O)OCCCc1ccccc1`, for which the molecule was classed as inactive in experiment [1], in [3] and in experiment [5]. Also, the Potency result in experiment [2], in experiment [4], in experiment [6], in experiment [7], in [19] and in [8] was “inactive” each time. The Potency result in experiment [9], in experiment [10], in [11], in [12], in [13] and in [14] was “inactive” throughout. Besides, the Potency result in experiment [15] and in experiment [16] was “inactive” each time. For the same molecule, the max activation in experiment [17] is -3.96%. For the same molecule, in experiment [18], the Potency is 21.9 µM (active).
For the molecule `c1ccc2c(c1)CCNC2`, the call in [1], in experiment [3] and in [5] was inactive. Also, the Potency result in experiment [2], in experiment [4], in [6], in experiment [7], in [8] and in [9] was “inactive” each time. Moreover, the Potency result in experiment [10] and in experiment [11] was “inactive” throughout. For the same molecule, the Potency in experiment [12] is 7.28 µM (active); in [13], 57.9 µM (active); in experiment [14] it was 32.5 µM (active).
For the molecule `CNC(=O)NC(O)C(Cl)(Cl)Cl` (stereo unspecified), the result in experiment [1], in experiment [3] and in experiment [5] was inactive. The Potency entry in experiment [2], in [4], in [6], in experiment [7], in experiment [19] and in experiment [8] was “inactive” in each case. Further, the Potency result in [9], in [10], in experiment [11], in experiment [12], in experiment [13] and in [14] was “inactive” each time. The Potency entry in experiment [18], in experiment [15] and in experiment [16] was “inactive” in each case. For the same molecule, the max activation in experiment [17] was -4.06%.
For the molecule `O=C(Cl)c1ccccc1`, the result in experiment [1], in experiment [3] and in experiment [5] was inactive. The Potency result in experiment [2], in experiment [4], in experiment [6], in experiment [7], in experiment [8] and in experiment [9] was “inactive” in each case. In addition, the Potency result in experiment [10], in experiment [11], in [12], in [18], in experiment [15] and in [16] was “inactive” throughout. In addition, the Potency in [13] was 41.1 µM (active).
